A selection: hits, their analogues and other compounds. The true share with any hit is near 22%.
CYP2C9 activ = increases human cytochrome P450 2C9 activity; recombinant CYP2C9, luciferin-H conversion, luminescence; active compounds read high; factor 1 = untreated enzyme, 0 = blocked; activation factor at 5 µM; 1.4% of 96,000 active; AID 1024;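 active = activation factor of 2 or more for CYP2C9 at a 5 µM dose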;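 note: 0 = sulfaphenazole-blocked wells and 1 = vehicle-only wells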
Target sequence (P11712 whole entry, looked up): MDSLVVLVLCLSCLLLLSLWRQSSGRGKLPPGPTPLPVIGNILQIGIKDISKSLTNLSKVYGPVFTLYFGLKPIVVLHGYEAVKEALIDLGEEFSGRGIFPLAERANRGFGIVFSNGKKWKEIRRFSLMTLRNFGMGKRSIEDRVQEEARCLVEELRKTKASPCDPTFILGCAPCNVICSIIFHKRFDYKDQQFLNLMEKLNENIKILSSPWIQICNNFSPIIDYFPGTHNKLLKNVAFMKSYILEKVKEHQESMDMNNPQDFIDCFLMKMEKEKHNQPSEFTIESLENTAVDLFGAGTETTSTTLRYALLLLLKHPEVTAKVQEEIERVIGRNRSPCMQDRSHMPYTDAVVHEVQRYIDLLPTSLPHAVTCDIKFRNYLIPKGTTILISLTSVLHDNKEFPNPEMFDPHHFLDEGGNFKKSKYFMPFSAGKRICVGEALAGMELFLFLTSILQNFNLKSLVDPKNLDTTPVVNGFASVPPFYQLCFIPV
Measles CPE = protection of cells from measles virus | Measles virus-infected cells, CPE protection, absorbance | protection (pct of control), % at 4 µM | 1.5% of 140,000 active; in the data active = protection mostly above about 24%, no sharp cut-off; inactive = mostly below about 26%
CYP2C19 inh = blocks human cytochrome P450 2C19. 21% of 96,000 active. AID 778. inhibition, % at 5 µM. CYP2C19 Supersomes, luciferin-H EGE luminescence, 30 min. P33261;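 active = CYP2C19 inhibition above a set limit at 5 µM in the primary screen, cut at about 50% in these data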;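 note: plate controls were negative control wells for no effect and 2.5 mM tranylcypromine positive control for full effect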
CYP2C9 inhib = human CYP2C9 inhibition; CYP2C9 Supersomes, luciferin-H conversion, luminescence; AID 777; P11712; 20% of 96,000 active; inhibition, % at 5 µM;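 active = blocking of liver enzyme CYP2C9 beyond about 50% at 5 µM, limit read from the data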
CYP2C19 activ = cytochrome P450 2C19 (human) activation. P33261. recombinant CYP2C19, luciferin-H EGE luminescence; active compounds read high; 0 = fully inhibited enzyme, 1 = untreated enzyme. activation factor at 5 µM. 96,000 tested, under 10 active;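 active = activation factor of at least 2 at 5 µM in the primary screen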;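 note: 0 = wells with 2.5 mM tranylcypromine and 1 = vehicle-only wells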
An asterisk follows results filed as active; · = not tested or not shown.

SMILES | CYP2C9 activ | Measles CPE | CYP2C19 inh | CYP2C9 inhib | CYP2C19 activ
O=Cc1cn(CC(=O)N2CCCCC2)c2ccccc12 | · | 4 | · | · | ·
CC(C)CC(=O)Nc1ccc2oc(-c3ccncc3)nc2c1 | 0.3 | 21 | 52* | 69* | 0.5
Cc1ccc(OCC(=O)Nc2ccc3c4c(cccc24)CC3)c(C)c1 | · | 6 | · | · | ·
COC(=O)[C@@H]1[C@@H](C#N)C2(c3ccccc3-c3ccccc32)N(c2ccc(Cl)cc2)N1C#N | · | 5 | · | · | ·
c1ccc(-c2cn3c(n2)-c2ccccc2C3)cc1 | · | 6 | · | · | ·
Cc1ccc(NC(=O)C2(S(=O)(=O)c3ccc(C)cc3)CC2)cc1 | 0.5 | 27 | 36 | 49 | 0.6
C=C(Cl)COc1ccc2c(CCCC)cc(=O)oc2c1 | 0.1 | 2 | 91* | 92* | 0.1
CCSc1nnc(-c2cccnc2)n1Cc1ccco1 | 1 | 9 | 0 | 0 | 1
CCN(CC)c1ncnnc1-c1ccccc1 | · | 9 | · | · | ·
CCOc1cc(CNCCSc2nnnn2C)cc(Br)c1OCc1ccccc1 | 0.2 | 4 | 94* | 81* | 0.1
COc1ccc(-c2nnc(SCC(=O)/C(C#N)=C(\C)N)o2)cc1 | 0.6 | 12 | 26 | 41 | 0.7
O=c1c2ccccc2oc2nc(-c3cccs3)n(CCc3ccccc3)c(=O)c12 | · | 23 | · | · | ·
CCn1c(SCC(=O)Nc2cc(OC)ccc2OC)nnc1C1CCCCC1 | 1.1 | 24 | 69* | -11 | 0.3
CCOC(=O)N1CCN(C(=O)COc2ccc(S(=O)(=O)NC(C)C)cc2)CC1 | 0.8 | · | -10 | 18 | 1.1
COc1ccccc1OCC(O)CN1C(=O)NC(C)(C)C1=O (centres undefined) | 0.6 | 4 | 50 | 36 | 0.5
CCN(C(=O)CN1C=NS(=O)(=O)c2ccccc21)c1ccccc1 | · | 4 | · | · | ·
COc1cccc2c1N1C(=O)c3c(C(=O)O)cccc3C1CC2(C)C (centres undefined) | 0.3 | 8 | -2 | 70* | 1
COc1ccc(OC)c(NC(=O)C2COc3ccccc3O2)c1 (centres undefined) | 0.8 | 5 | 67* | 16 | 0.3
CN(C)S(=O)(=O)n1ccnc1 | 1 | 18 | -6 | -4 | 1.1
CCOc1ccc(C(=O)C2CCN(CC(=O)Nc3ccccc3N3CCOCC3)CC2)cc1 | 0 | 24 | 99* | 96* | 0
CC1(C)CC2CC(C)(CN2S(=O)(=O)c2ccc(C(=O)Nc3cc(S(=O)(=O)N4CCOCC4)ccc3Cl)cc2)C1 (centres undefined) | · | 1 | · | · | ·
OC(CNc1nc2ccccc2s1)c1ccccc1 (centres undefined) | 0.3 | 6 | 95* | 70* | 0.1
O=C(Nc1cc(Sc2nc3ccccc3s2)cc([N+](=O)[O-])c1)c1ccccc1F | 0.3 | 5 | 36 | 71* | 0.6
O=C(NCc1cccnc1)c1cccc2c1C(=O)N(C1CCCCC1)C2 | · | 5 | · | · | ·
Nc1ccnn1Cc1ccc(Br)s1 | · | 26 | · | · | ·
SMILES | CYP2C9 activ | Measles CPE | CYP2C19 inh | CYP2C9 inhib | CYP2C19 activ
CCOC(=O)C1=C(C)N(c2ccc(C)cc2)C(=O)/C1=C\c1cccs1 | 0.9 | 3 | -10 | 7 | 1.1
CCCN1C(=O)/C(=N\OCC(=O)NC23CC4CC(CC(C4)C2)C3)c2ccccc21 | · | 13 | · | · | ·
CCOC(=O)CC1C(=O)NCCN1Cc1cccc(C(F)(F)F)c1 (centres undefined) | 1.2 | 2 | 55* | -20 | 0.4
CCOC(=O)c1nn(-c2ccc(Cl)cc2)c2nnc(Cc3ccccc3)c(=O)n12 | · | 17 | · | · | ·
CC(C)C(NC(=O)c1cccs1)C(=O)NC1=NCCS1 (centres undefined) | 0.7 | 24 | 54* | 27 | 0.5
COc1cc(Cn2c(=O)oc3ccc(C)cc32)ccc1OC(C)C | · | 19 | · | · | ·
Cc1nc2[nH]c(=O)c3c(n2n1)NC1=C(C(=O)CC(C)(C)C1)C3c1ccccc1 (centres undefined) | 0.3 | 10 | 0 | 67* | 1
COc1cc(S(=O)(=O)NCc2cccnc2)ccc1F | 1.3 | 8 | 83* | -27 | 0.2
CCOCc1nnc(NC(=O)CSc2ccccc2)s1 | 0.5 | 3 | 49 | 51* | 0.5
C=CCn1c(SCC(=O)Nc2cccc(C(=O)OC)c2)nnc1C(C)NC(=O)c1cccs1 (centres undefined) | 0.2 | 5 | 71* | 82* | 0.3
Cc1ccc(S(=O)(=O)Nc2nc(C)c(NC(=O)OCCCl)s2)cc1 | 0.1 | 26 | 4 | 89* | 1
Cn1c(N2CCN(C(=O)Nc3ccc(F)cc3)CC2)nc2ccccc21 | · | 5 | · | · | ·
CCOc1ccc(-c2nc(C#N)c(NCC3CCCO3)o2)cc1 (centres undefined) | 0.9 | 7 | -2 | 7 | 1
Fc1ccc(Br)cc1C1C=C(c2cccnc2)Nc2ncnn21 (centres undefined) | 0.5 | 1 | 88* | 54* | 0.1
CC(C)CNC(=O)COc1ccc2c3c(c(=O)oc2c1)CCC3 | 0.2 | 14 | 48 | 76* | 0.5
Cc1ccc2[nH]c3c(c2c1)CN(C(=O)CN1CCN(c2cccc(C)c2C)CC1)CC3 | 0.1 | 7 | 49 | 89* | 0.5
Cn1cccc1CNC1CCCC1 | 1 | 12 | 0 | -3 | 1
CN(C)S(=O)(=O)c1ccc(C(=O)OCC(=O)Nc2ccccc2OC(F)F)cc1 | 0.4 | 4 | 8 | 58* | 0.9
COCCn1c(SCC(=O)NCc2ccc3c(c2)OCO3)nnc1-c1c[nH]c2ccccc12 | 0.3 | 14 | 59* | 69* | 0.4
CCCCCCNC(=O)c1ccc(Br)o1 | · | 4 | · | · | ·
COc1ccc(C(CNC(=O)c2cccc(Br)c2)N2CCCC2)cc1 (centres undefined) | 0.9 | 5 | 40 | 7 | 0.6
Cc1cc(C(=O)CSc2nc3ccccc3o2)c(C)n1CC1CCCO1 (centres undefined) | 1 | 6 | 27 | 1 | 0.7
COc1cccc2c(=O)n(CC(=O)Nc3ccccc3F)ccc12 | 1.1 | 30 | 7 | -12 | 0.9
COc1ccc(CCNC(=O)c2nnn(-c3cc(C)cc(C)c3)c2N)cc1OC | 1.8 | 13 | 16 | -79 | 0.8
O=C1OCCC1Sc1nc2ccccc2[nH]1 (centres undefined) | 1 | 25 | 5 | 1 | 0.9
O=C(c1cccn2c(=O)c3cc(Cl)ccc3nc12)N1CCN(Cc2ccc3c(c2)OCO3)CC1 | 0 | 26 | 88* | 97* | 0.1
COc1ccc(NC(=O)c2nc[nH]c2C(=O)Nc2ccccc2C)cc1 | 0.6 | 0 | 12 | 40 | 0.9
CCCOC(=O)CSC1=C(C#N)C(c2ccccc2OCC)C(C#N)C(=O)N1 (centres undefined) | 0.3 | 26 | 43 | 67* | 0.6
